Assay outcomes deposited in PubChem BioAssay by several laboratories.
Hits are enriched below; roughly 1.8% of the tested compounds scored in any of these assays.
PrPC surface inh: cell surface PrPC inhibition, primary TR-FRET screen; P04156; TR-FRET read-out; hit rate 0.43% among 370,000; inhibition, % at 13.8 µM; in the data active = inhibition above about 24%; also: 0% = median of the test wells and 100% = reference compound wells
Vc quorum ag: quorum light induction in luxS cqsA deficient V. cholerae | V. cholerae BH1578 lux reporter, luminescence, 6 h | activation, % at 18.7 µM | hit rate 0.16% among 350,000 | AID 588436; in the data active = activation mostly above about 9.7%, no sharp cut-off
DUSP3 inh: blocks human VHR1 dual specificity phosphatase; hit rate 0.52% among 290,000; recombinant VHR phosphatase, pNPP absorbance; inhibition, % at 13.3 µM; in the data active = inhibition above about 50%
Target sequence (P51452 whole entry, looked up): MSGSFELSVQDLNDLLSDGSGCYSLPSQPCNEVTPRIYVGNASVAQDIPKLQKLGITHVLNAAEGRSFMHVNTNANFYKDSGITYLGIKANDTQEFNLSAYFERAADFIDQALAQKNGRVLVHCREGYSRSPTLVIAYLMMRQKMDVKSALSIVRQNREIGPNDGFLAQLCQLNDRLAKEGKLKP
Y pestis TopoI: inhibitors of Yersinia pestis topoisomerase I; Y. pestis Topo-I cleavage product accumulation, plate reader; activity, % at 10 µM; hit rate 0.064% among 360,000; AID 504884; in the data active = activity above about 50%, passing the limit was not always enough
MazEF act: MazEF (E. coli) toxin RNase activation. activation, % at 20 µM. hit rate 0.32% among 350,000. P0AE70. FAM/BHQ RNA-DNA oligo cleavage fluorescence, 5 h; in the data active = activation above about 50%
Target sequence (P0AE70 whole entry, looked up): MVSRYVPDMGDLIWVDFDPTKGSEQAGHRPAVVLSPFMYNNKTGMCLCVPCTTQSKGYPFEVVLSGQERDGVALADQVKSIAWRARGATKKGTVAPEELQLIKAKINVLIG
CCHF vOTU inh: CCHFV vOTU protease inhibition; AID 651958; Pep-AMC fluorescence; inhibition, % at 11.5 µM; hit rate 0.55% among 370,000; in the data active = inhibition above about 30%; also: 0% = vehicle wells with enzyme and 100% = no enzyme wells
Starred values were filed as active, the others as inactive; i = inactive; nt = no result given; + = active, no number.

SMILES	PrPC surface inh	Vc quorum ag	DUSP3 inh	Y pestis TopoI	MazEF act	CCHF vOTU inh
CSc1ccc(-c2cnc(N3CCC(C(N)=O)CC3)s2)cc1	3.8	nt	nt	nt	nt	nt
COc1ccccc1N1CCN(C2CCCN(C(=O)CCN3CCCCO3)C2)CC1 (centres undefined)	-1.0	-3.1	51.3*	5.5	12.8	9.2
Cc1ccc(/C=C/C(=O)N2CCCC(C)C2)cc1 (centres undefined)	-4.0	-0.3	2.6	3.1	-3.5	6.3
COc1ccc(CNC(=O)c2cc3cccc(OC)c3oc2=N)cc1	1.3	-4.3	53.5*	-4.4	10.9	3.6
Oc1c(Cl)cc(CN2CCOCC2)c2cccnc12	4.6	4.2	nt	-4.3	3.3	4.8
Cn1c(=O)oc2cc(S(=O)(=O)NCc3ccccc3)ccc21	3.7	-1.1	50.9*	2.6	-0.6	-3.1
Cc1oc(C)c2c(=O)ccc3c(c12)OC(N)=C(C#N)C3c1ccccc1 (centres undefined)	-10.3	-0.5	-1.8	-12.5	105.5*	14.4
CC1(C)C2CCC(C2)C1(C)NC(=O)CNCc1cccs1 (centres undefined)	9.9	i	51.3*	2.0	1.8	0.0
OCC[C@H]1C[C@H](O)[C@@H](O)[C@]2(OCCc3ccccc32)O1	-1.1	0.4	nt	-10.4	2.5	6.2
Cc1csc(N/N=C/c2ccc(O)c([N+](=O)[O-])c2)n1	-9.8	i	-2.5	-0.2	-1.4	9.1
NNC(=O)c1cc(-c2ccc(N)cc2)nc2ccc(Br)cc12	-5.4	0.8	54.1*	-1.3	6.9	-4.2
Cc1cc(/C=C(\C#N)C(=O)N2CCCCC2)cc(C)c1O	0.9	-4.8	57.6*	8.6	-6.2	5.8
C=CCN(Cc1ccc(OC)cc1OC)C(C#CCCCC)c1ccccc1 (centres undefined)	1.5	nt	nt	nt	nt	nt
Cc1ccccc1-c1nc(P(=O)(c2ccccc2)c2ccccc2)c(N2CCOCC2)o1	9.1	-0.5	17.9	52.6*	-4.4	-3.6
CCCCN1CCCC1CNC(=O)c1cc(C#N)c2ccccc2c1OC (centres undefined)	nt	nt	7.4	nt	nt	nt
CCN(C(=O)Cn1nnc(-c2ccncc2)n1)c1ccccc1	-4.2	nt	nt	nt	nt	5.4
COc1ccc(C(=O)C[n+]2ccccc2/C=N/O)cc1	-26.9	i	2.6	5.4	5.3	0.6
COC(=O)[C@]1(CNC(=O)C(F)(F)F)CC(=O)N(C)[C@@H]1c1ccccc1	10.9	nt	nt	nt	nt	-0.6
NC(CO)C(=O)NNCc1ccc(O)c(O)c1O (centres undefined)	-6.6	-3.0	0.9	-4.8	223.4*	-1.9
CC1(C)CC(=O)C=C(c2ccc(COC(=O)/C=C/c3ccccc3)cc2)C1=O	-1.0	i	nt	55.6*	-1.2	6.8
COc1ccc(Cl)cc1NC(=O)CN1C(=O)C(=O)N(C2CCCC2)C1=O	1.5	i	nt	-2.0	2.6	4.4
O=C(NCC(=O)N(c1ccccc1)C(C(=O)NC1CCCC1)c1cccnc1)c1cccs1 (centres undefined)	-0.9	1.7	52.7*	-1.0	-2.5	-3.6
Cc1ccc(S(C)(=O)=O)cc1C(=O)OCC(=O)N(Cc1ccccc1)Cc1ccccc1	6.7	0.9	nt	20.7	2.8	12.7
COc1ccc(C(=O)Nc2ccc(N3CCOCC3)cc2)cc1S(=O)(=O)N1CCOCC1	0.8	-5.6	nt	-14.0	4.5	-2.9
CCOC(=O)C1=C2NC(=O)c3ccccc3N2C(=O)C1	1.0	i	-2.0	0.0	132.1*	2.5
SMILES	PrPC surface inh	Vc quorum ag	DUSP3 inh	Y pestis TopoI	MazEF act	CCHF vOTU inh
COc1ccc(/C=c2\s/c(=C/C(=O)c3ccc(C)cc3)[nH]c2=O)c(OC)c1	-3.3	-0.6	8.4	1.4	+	-18.5
CCN(CC)CCNC(=O)C1(O)c2cc(Br)ccc2NC(=O)N1c1c(F)cccc1F (centres undefined)	-7.7	0.6	nt	5.0	0.2	1.2
O=S(=O)(c1ccccc1S(=O)(=O)N1CCCCC1)N1CCCCC1	nt	-0.9	21.3	19.1	-12.6	nt
CCc1nn(CCCC(=O)N2CCC(C)CC2)c(=O)c2cc3occc3n12	4.2	i	-1.9	13.4	7.8	-6.2
CC1(C(=O)NS(=O)(=O)c2ccccc2Cl)CCN1C(=O)COc1ccc(Cl)cc1 (centres undefined)	4.1	-1.3	nt	0.2	nt	8.9
CSc1ccc(C(c2c(C(=O)O)[nH]c3ccccc23)c2c(C(=O)O)[nH]c3ccccc23)cc1	21.6	0.2	13.9	4.1	-11.7	22.4
O=c1[nH]c2ccc(N=Cc3c(O)ccc4cc(Br)ccc34)cc2[nH]1	2.1	3.3	7.3	0.8	256.0*	4.8
N#CCC(=O)NCC1(c2ccccc2)CCCC1	-2.0	25.0*	12.7	-1.9	14.2	13.3
COC(=O)[C@]12C[C@H](CC(=O)N3CCC(c4ccccc4)CC3)C(=O)N(CCC3=CCCCC3)C1=C[C@H](C(C)C)O[C@@H]2C1CC1	-0.8	nt	nt	nt	nt	22.2
CN(C)C(=O)Cn1cc(S(=O)(=O)Cc2ccccc2)c2ccccc21	5.4	-1.1	59.1*	1.9	7.2	0.8
CCOc1ccc(S(=O)(=O)NN)cc1	3.5	i	6.9	-1.6	50.3*	11.0
